Here are results for 65 compounds from PubChem BioAssay AID651610 (Broad Institute, 2012).

Out of some 360,000 compounds screened, about 3,900 (1.1%) were called active. This is one part of a sample in which actives are shown more often than they occur. A number with no mark means an inactive call.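 The calls were made as follows: active = mean replicate inhibition score of at least 50 and every replicate individually at or above 50; inconclusive = only one of the two criteria met; inactive = mean below 50 and not all replicates reaching 50.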

The experiment is described as follows: inhibitors of HIV-1 Env-driven cell-cell fusion, primary screen, HeLa-JRFL effector, CEM21 target cells, luciferase (AID 651610).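 Also: 0% = plate neutral controls and 100% = maraviroc near 300 nM.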 The following applies: stronger effect = higher value; at 16.7 µM unless noted.
A word on the inhibition: it is the relative decrease from the control value, in per cent. For `Cc1noc(C)c1S(=O)(=O)N(C)C[C@@H]1OCc2ccccc2-c2ccccc2C(=O)N([C@@H](C)CO)C[C@H]1C`, the inhibition was 28.5%.
As to `CCCCOCCCNC(=O)C[C@@H]1C[C@@]2(C(=O)OC)CCCCC=C2N(CCC2=CCCCC2)C1=O`, the inhibition was 63.6% [at 12.3 µM] (active).
The result for `O=C(CSc1nnc(Cc2ccccc2)n1-c1ccccc1)N1CCOCC1` reads -26.5% [at 12.3 µM]; that for `COC(=O)C1=C(C(=O)OC)C2C=C(C(C)C)C1C(=O)C2(C)O` (stereo not given), -16.5% [at 12.3 µM].
The result for `CCOC(=O)N1CCN(Cc2nc(Cc3cccc(C(F)(F)F)c3)no2)CC1` reads -3.49% [at 12.3 µM].
As for `CCOC(=O)c1c(NC(=O)C2(C)Cc3ccccc3C(=O)O2)sc2c1CCCC2` (stereo not given), the inhibition was 14.6% [at 12.3 µM].
Turning to `NC(Cc1ccc(F)cc1)c1csc(Nc2nncc3ccccc23)n1` (stereo not given), the inhibition is 58.7% [at 12.3 µM] (active).
For `O=C(CC(O)(C(F)(F)F)C(F)(F)F)Nc1ccc(Cl)c(Cl)c1`, the inhibition is 109% [at 12.3 µM] (active).
The result for `CCCCOCCCNC(=O)C[C@@H]1C[C@@]2(C(=O)OCC)CCCC=C2N(CCC2=CCCCC2)C1=O` reads 34.4% [at 12.3 µM]; that for `CCOC(=O)c1c(C)[nH]c2c1-c1ccccc1C(=O)C2=O`, 58.9% [at 12.3 µM] (active).
The result for `Cn1cccc1Cc1nnc(SCC(=O)NCCc2ccccc2)n1-c1ccc(F)cc1` reads 16% [at 12.3 µM]; that for `CCCCNc1nc2c(c(=O)n(C)c(=O)n2C)n1Cc1cccc(OC)c1`, 88.5% [at 12.3 µM] (active).
Turning to `COc1ccc(NC(=O)Nc2ccc3c(c2)C(=O)N([C@H](C)CO)C[C@H](C)[C@@H](CN(C)Cc2ccc(C(=O)O)cc2)OCCCC[C@H](C)O3)cc1`, the inhibition is -1.91%.
The result for `CC(=O)Nc1ccc(NS(=O)(=O)c2ccc3c(c2)NC(=O)CC(=O)N3)cc1` reads -3.1% [at 12.3 µM]; that for `O=C(c1ccccc1)N1CCN(C(=O)c2cc3nc(-c4ccccc4)cc(C(F)(F)F)n3n2)CC1`, 13.3% [at 12.3 µM].
The result for `CCCC(=O)Nc1ccc(C(=O)N/N=C/c2ccc[nH]2)cc1` reads 66.2% [at 12.3 µM] (active); that for `C[C@@H]1CCCCO[C@@H](CN(C)Cc2ccncc2)[C@H](C)CN([C@@H](C)CO)C(=O)c2cc(NS(=O)(=O)c3ccccc3)ccc2O1`, 18.8%.
The result for `COc1ccc(Oc2cn[nH]c2-c2ccc(OC)cc2O)cc1` reads 4.87% [at 12.3 µM]; that for `O=C(c1ccccc1)N1CCN(c2cc(-c3ccccc3)nc3cc(-c4cccc(Cl)c4)nn23)CC1`, 57.4% [at 12.3 µM] (active).
Consider `O=C(NCc1ccco1)c1ccc(Cn2c(=O)c3sccc3n(Cc3ccc(F)cc3)c2=O)cc1`, for which the inhibition was 78.1% [at 12.3 µM] (active).
In the case of `Cc1ccc(S(=O)(=O)Nc2ccc3c(c2)CC(=O)N([C@H](C)CO)C[C@@H](C)[C@H](CN(C)Cc2ccc(C(F)(F)F)cc2)O3)cc1`, the inhibition was 8.6%.
As for `S=C(c1ccc(-c2ccccc2)o1)N1CCCCC1`, the inhibition is -140% [at 12.3 µM].
Turning to `CN(C)CC(=O)N[C@H]1CC[C@H](CCNC(=O)C2CCCCC2)O[C@H]1CO`, the inhibition is -245%.
`CC(C)NC(=O)Nc1ccc2c(c1)C(=O)N([C@H](C)CO)C[C@H](C)[C@@H](CN(C)C(=O)CCCN(C)C)OCCCC[C@@H](C)O2`: the inhibition was 2.66%.
Take `C/C=C/c1ccccc1[C@H]1[C@@H](C#N)N(C(=O)Cc2ccccn2)[C@@H]1CO`: the inhibition is -20.6%.
The result for `O=C(O)CC/C(=C\c1cc2c(cc1Br)OCO2)c1nc2ccccc2s1` reads -9.93% [at 12.3 µM]; that for `Cc1ccc(CN2CC(C(=O)N3CCN(S(=O)(=O)c4ccccc4)CC3)CC2=O)cc1` (stereo not given), 64.5% [at 12.3 µM] (active).
The result for `CN(c1ccccc1)S(=O)(=O)c1ccc(C(=O)NCCc2ccccc2)cc1` reads -11.1% [at 12.3 µM].
Take `CCCNC(=O)N1CCC2(CC1)CN(C(=O)CN1CCOCC1)[C@H](CO)c1[nH]c3cc(OC)ccc3c12`: the inhibition is -5.75%.
The result for `C[C@@H]1CN([C@@H](C)CO)C(=O)c2cc(NC(=O)Cc3ccccc3)ccc2O[C@@H](C)CCCCO[C@@H]1CN(C)C(=O)Nc1ccccc1` reads 34.3%; that for `Cc1cc(C)cc(OCC(=O)Nc2ccc(S(=O)(=O)Nc3ccccn3)cc2)c1`, 19.9% [at 12.3 µM].
The result for `CC(Oc1ccc(-c2ccccc2)c(F)c1)c1ccn(S(=O)(=O)c2cccc3ccccc23)n1` (stereo not given) reads 58.1% [at 12.3 µM] (active); that for `CN(C(=O)c1cccc([N+](=O)[O-])c1)c1ccccc1C(=O)NCc1ccccc1`, 29.4% [at 12.3 µM]; that for `C[C@H](NC(=O)C[C@H]1CC[C@H]2[C@@H](COC[C@H](O)CN2C(=O)Nc2cccc(Cl)c2)O1)c1ccccc1`, -9.13%.
The result for `Cc1noc(C)c1NC(=O)N(C)C[C@@H]1Oc2ccc(NS(=O)(=O)c3ccc(F)cc3)cc2CC(=O)N([C@@H](C)CO)C[C@H]1C` reads -12%; that for `Cc1ccc(C(NC(=O)C2CCN(CCOc3ccc(Cl)cc3Cl)CC2)c2ccccn2)cc1` (stereo not given), 6.28% [at 12.3 µM].
For `O=C(Nc1ccc(-c2ccccc2)cc1)[C@H]1[C@H](CO)[C@H]2Cn3c(cccc3=O)[C@H]2N1CC1CC1`, the inhibition was -13.3%.
The result for `CCCC#Cc1ccc([C@@H]2[C@@H](C#N)N(C(=O)C3CC3)[C@H]2CO)cc1` reads -1.11%.
As for `CCOC(=O)c1[nH]c2ccccc2c1N=C(C)N(CC)CC`, the inhibition was -0.896% [at 12.3 µM].
For `O=C(COC(=O)COc1cc(Cl)c(Cl)cc1Cl)NC1CC1`, the inhibition is 1.57% [at 12.3 µM].
The result for `CC(C)CC#Cc1ccc2c(c1)O[C@H](CN(C)Cc1ccncc1)[C@H](C)CN([C@H](C)CO)S2(=O)=O` reads 12.7%; that for `CO[C@@H]1CN(C)C(=O)c2ccc(NC(=O)c3ccc(F)cc3)cc2OC[C@H](C)N(C)C[C@H]1C`, 9.99%; that for `CN(C)c1ccc2c(c1)[C@@H]1C[C@@H](CC(=O)NCc3ccccn3)O[C@H](CO)[C@@H]1O2`, 6.38%.
Turning to `CC(C)c1cc(C(=O)NC2CCCCCC2)c2ccccc2n1`, the inhibition is 30.2% [at 12.3 µM].
The result for `CCc1ccc(CN(C)Cc2nc(Cc3ccccc3)no2)nc1` reads 9.8% [at 12.3 µM]; that for `CCCCCCCCN1C(=O)[C@@H](CC(=O)NCCCC)C[C@@]2(C(=O)OC)C1=C[C@H](C(C)(C)C)O[C@@H]2C`, 39.6% [at 12.3 µM].
The result for `CN1C(=O)c2cc(NC(=O)c3cccs3)ccc2OC[C@H]2O[C@@H](CC(=O)NCC3CC3)CC[C@@H]21` reads 3.56%; that for `C[C@@H]1CCCCO[C@H](CN(C)C(=O)Nc2ccc(C(F)(F)F)cc2)[C@@H](C)CN([C@@H](C)CO)C(=O)c2cc(NS(=O)(=O)c3cccs3)ccc2O1`, 3.25%; that for `O=C(NCC[C@H]1CC[C@@H](NC(=O)C2CCCCC2)[C@@H](CO)O1)c1ccc(F)cc1`, -1.25%.
The result for `CCNC(=O)Nc1ccc2c(c1)C(=O)N(C)[C@H]1CC[C@@H](CC(=O)N[C@@H](C)c3ccccc3)O[C@H]1CO2` reads 0.456%; that for `C[C@@H]1CN([C@@H](C)CO)C(=O)c2cc(NC(=O)Nc3cccc4ccccc34)ccc2O[C@@H]1CN(C)C(=O)Nc1cccc2ccccc12`, 7.37%; that for `COC(=O)[C@@]12CCCN1[C@H](c1ccc(-c3ccc(F)cc3)c(OC)c1)[C@H]1C(=O)N(C)C(=O)[C@H]12`, 71.6% [at 12.3 µM] (active).
`CCCNC(=O)N1[C@@H](C#N)[C@H](c2ccc(-c3ccc(C(=O)N(C)C)cc3)cc2)[C@@H]1CO`: the inhibition is 26%.
The result for `COc1ccccc1C(=O)NC(CCSC)C(=O)N1CCN(C/C=C/c2ccccc2)CC1` (stereo not given) reads 75.2% [at 12.3 µM] (active); that for `O=C(N/N=C\c1cc2c(cc1Cl)OCO2)c1ccc(Br)s1`, -61.6% [at 12.3 µM]; that for `Cc1cc(C)cc(NC(=S)NCCc2c[nH]c3ccccc23)c1`, 2.48% [at 12.3 µM].
For `COc1ccc(C(CNC(=O)c2ccc(NS(=O)(=O)c3ccc(F)c(C)c3)cc2)N(C)C)cc1` (stereo not given), the inhibition is -1.84% [at 12.3 µM].
The result for `CSc1ccc(CN2CCC2(C)C(=O)NCc2ccccc2Br)cc1` (stereo not given) reads 26.2% [at 12.3 µM]; that for `C[C@H](CO)N1C[C@H](C)[C@@H](CN(C)S(=O)(=O)c2ccccc2F)Oc2ncc(C#Cc3ccccc3F)cc2C1=O`, 17.5%; that for `O=C(Nc1ccc(C(F)(F)F)cc1)N[C@@H]1CC[C@@H](CCNC(=O)c2ccccc2F)O[C@H]1CO`, -1.09%.
For `C[C@@H]1CN([C@H](C)CO)C(=O)c2c(c3ccccc3n2C)-c2ccccc2CO[C@H]1CN(C)C(=O)c1ccncc1`, the inhibition is 1.26%.
The result for `COc1ccc(-c2cnc3c(c2)C(=O)N([C@@H](C)CO)C[C@H](C)[C@H](CN(C)C(=O)Cc2cccnc2)O3)cc1` reads -3.34%; that for `CC1CCN(C(=O)c2cc3nc(C4CC4)cc(C(F)(F)F)n3n2)CC1`, 12.6% [at 12.3 µM]; that for `Cn1c(-c2sccc2OCc2cccc(C(F)(F)F)c2)n[nH]c1=S`, 63.4% [at 12.3 µM] (active).
The result for `CCN1C(=O)[C@@H]2[C@@H](c3ccc(-c4ccccc4)cc3)N3CCCC[C@@]3(C(=O)OC)[C@@H]2C1=O` reads -3.15% [at 12.3 µM].
